In the supplement of paper PMC10646978:
± gives the standard deviation.

The compounds below were run on RAW-Dual (murine macrophage reporter line) (assay: NF-kB reporter (SEAP) activity fold change vs agonist alone; higher = enhanced NF-kB activity). Conditions: modulator concentration 10 µM; agonist: CpG ODN 1826 0.5 ug/mL.
Procedure, shortened: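 In 384-well plates holding 50 000 RAW-Dual murine macrophage reporter cells per well, compound at 10 μM final was pre-incubated for 1 hour at 37 °C, after which a PRR agonist was added overnight. Supernatant SEAP read with QUANTI-Blue at 620 nm absorbance reported NF-κB, and Lucia luciferase read with QUANTI-Luc luminescence reported IRF. Fold change values come from dividing each reporter signal by the mean of agonist-only control wells on the same plate, averaged over replicate plates with propagated errors.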
COc1ccc(CCNCc2ccc3ccccc3c2)cc1OC gave an NF-kB reporter of 0.42 ± 0.095. COc1ccc(CCNCc2cccc3ccccc23)cc1OC gave an NF-kB reporter of 0.222 ± 0.016. In the case of COc1cc2c(c(OC)c1OC)-c1ccc(OC)c(=O)cc1C(NC(C)=O)CC2 (stereo not drawn), the NF-kB reporter is reported as 2.37 ± 0.14. CN1C(=O)NC(=O)C(=Cc2ccc([N+](=O)[O-])s2)C1=O gave an NF-kB reporter of 1.12 ± 0.12. In the case of CCOC(=O)c1ccccc1-c1ccc(C=C2C(=O)NC(=O)N(c3cccc(C)c3)C2=O)o1, the NF-kB reporter is reported as 1 ± 0.18. CC[C@@H](C(N)=O)N1CCCC1=O was tested, and the NF-kB reporter was 1.04 ± 0.1. CC(=O)OC1CN2CCC1CC2.Cl (stereo not drawn) showed an NF-kB reporter of 0.984 ± 0.35. Work on COc1ccc(CCNCc2ccc(OC)c(OC)c2OC)cc1OC yielded an NF-kB reporter of 1.01 ± 0.11. With CC1=C(O)C(=O)C=C2C1=CC=C1C2(C)CCC2(C)C3CC(C)(C(=O)O)CCC3(C)CCC12C (stereo not drawn) the NF-kB reporter was 0.062 ± 0.0049. For CN1C2CCC1CC(OC(=O)[C@H](CO)c1ccccc1)C2 (stereo partly drawn), the NF-kB reporter was 1.05 ± 0.096. Work on COc1cc(OC)c(OC)cc1C=O yielded an NF-kB reporter of 1.08 ± 0.3. C[C@@H]1CC[C@H]2[C@@H](C)C(=O)O[C@@H]3O[C@@]4(C)CC[C@@H]1[C@]32OO4 was tested, and the NF-kB reporter was 0.961 ± 0.086. Work on CC(=O)OC1CCC2(C)C(=CCC3C4CCC(=O)C4(C)CCC32)C1 (stereo not drawn) yielded an NF-kB reporter of 0.92 ± 0.084. With CC12CCC3C(CC=C4CC(O)CCC43C)C1CC(=Cc1cccc(F)c1)C2=O (stereo not drawn) the NF-kB reporter was 0.722 ± 0.046. With COc1ccc(CNCCc2c[nH]c3ccccc23)c(OC)c1C the NF-kB reporter was 0.258 ± 0.021. O=[N+]([O-])Nc1ccc(Br)cn1 showed an NF-kB reporter of 0.998 ± 0.09. Compound CN1C(=O)NC(=O)C(=Cc2ccc([N+](=O)[O-])o2)C1=O has an NF-kB reporter of 0.875 ± 0.069. For C1CCc2nnnn2CC1 [Prestw-162], the NF-kB reporter was 1.27 ± 0.3. CC(C)(C)NCC(O)c1cc(Cl)c(N)c(Cl)c1 (stereo not drawn) [Prestw-345] showed an NF-kB reporter of 1.89 ± 0.13. Compound NNC(=O)c1ccccc1 has an NF-kB reporter of 1.06 ± 0.088.

Same assay, conditions: modulator concentration 10 µM; agonist: LPS 0.1 ug/mL
With CC(=O)Nc1ccc(C(=O)NCC#CCN(C)C)cc1 the NF-kB reporter was 0.879 ± 0.083. With CC(=O)Oc1ccc(C=Cc2cc(OC(C)=O)cc(OC(C)=O)c2)cc1 the NF-kB reporter was 1.15 ± 0.073. O=C(O)COc1cc(Cl)c(Cl)cc1Cl showed an NF-kB reporter of 0.836 ± 0.11. Cc1ccc(C)c2sc(N3CCN(C)CC3)nc12.Cl was tested, and the NF-kB reporter was 1.02 ± 0.18. COc1ccccc1CC(=O)N1CCN(Cc2cnnn2-c2ccccc2F)CC1 was tested, and the NF-kB reporter was 0.985 ± 0.084. Compound Cc1cccc2sc(NC(=O)c3cccn(Cc4ccc(Br)cc4)c3=O)nc12 has an NF-kB reporter of 1.13 ± 0.096. CCN(CC)CCOC(=O)C(O)(c1ccccc1)c1ccccc1.Cl was tested, and the NF-kB reporter was 1.04 ± 0.41. Work on O=C(NCCN1CCN(c2ccccc2)CC1)c1ccc(F)cc1 yielded an NF-kB reporter of 1.04 ± 0.051. In the case of c1cc2c(cc1C1OCC3C(c4ccc5c(c4)OCO5)OCC13)OCO2 (stereo not drawn), the NF-kB reporter is reported as 1.16 ± 0.058. For CN1C2CCC1CC(OC(=O)C(CO)c1ccccc1)C2 (stereo not drawn), the NF-kB reporter was 1.19 ± 0.083. In the case of COc1cc2c(c(OC)c1OC)-c1ccc(O)c(=O)cc1C(NC(C)=O)CC2 (stereo not drawn), the NF-kB reporter is reported as 1.27 ± 0.084. O=C1NC(=O)N(c2ccccc2F)C(=O)C1=Cc1ccc(OCc2ccc([N+](=O)[O-])cc2)c(Cl)c1 gave an NF-kB reporter of 1.03 ± 0.068. Work on CCCCCC(=O)NC(Oc1ccc([N+](=O)[O-])cc1)C(Cl)(Cl)Cl (stereo not drawn) yielded an NF-kB reporter of 1.08 ± 0.07. For C=C1C[C@@H]2[C@H](CC[C@]3(C)C(=O)CC[C@@H]23)[C@@]2(C)C=CC(=O)C=C12, the NF-kB reporter was 0.79 ± 0.091. With O=C1NC(=O)C(=Cc2cccn2-c2ccc(Br)cc2)C(=O)N1 the NF-kB reporter was 0.758 ± 0.06. Work on CC(C)N(CCC(C(N)=O)(c1ccccc1)c1ccccn1)C(C)C (stereo not drawn) yielded an NF-kB reporter of 0.945 ± 0.09. For CCNCC.O=C(O)Cc1ccccc1Nc1c(Cl)cccc1Cl, the NF-kB reporter was 1.08 ± 0.38. Cc1cc(N2CCNCC2)c2ccccc2n1 gave an NF-kB reporter of 0.789 ± 0.062. Work on COc1ccc(CCNCc2ccc3ccccc3c2)cc1OC yielded an NF-kB reporter of 0.762 ± 0.058. For COc1ccc(CCNCc2cccc3ccccc23)cc1OC, the NF-kB reporter was 0.82 ± 0.059. COc1cc2c(c(OC)c1OC)-c1ccc(OC)c(=O)cc1C(NC(C)=O)CC2 (stereo not drawn) showed an NF-kB reporter of 1.47 ± 0.092. With CN1C(=O)NC(=O)C(=Cc2ccc([N+](=O)[O-])s2)C1=O the NF-kB reporter was 1.08 ± 0.07. CCOC(=O)c1ccccc1-c1ccc(C=C2C(=O)NC(=O)N(c3cccc(C)c3)C2=O)o1 showed an NF-kB reporter of 0.965 ± 0.11. For CC[C@@H](C(N)=O)N1CCCC1=O, the NF-kB reporter was 1.05 ± 0.059. In the case of CC(=O)OC1CN2CCC1CC2.Cl (stereo not drawn), the NF-kB reporter is reported as 0.984 ± 0.12. In the case of COc1ccc(CCNCc2ccc(OC)c(OC)c2OC)cc1OC, the NF-kB reporter is reported as 0.876 ± 0.14. CC1=C(O)C(=O)C=C2C1=CC=C1C2(C)CCC2(C)C3CC(C)(C(=O)O)CCC3(C)CCC12C (stereo not drawn) gave an NF-kB reporter of 0.048 ± 0.0035. CN1C2CCC1CC(OC(=O)[C@H](CO)c1ccccc1)C2 (stereo partly drawn) was tested, and the NF-kB reporter was 0.961 ± 0.051. COc1cc(OC)c(OC)cc1C=O showed an NF-kB reporter of 1.04 ± 0.082. For C[C@@H]1CC[C@H]2[C@@H](C)C(=O)O[C@@H]3O[C@@]4(C)CC[C@@H]1[C@]32OO4, the NF-kB reporter was 0.916 ± 0.052. CC(=O)OC1CCC2(C)C(=CCC3C4CCC(=O)C4(C)CCC32)C1 (stereo not drawn) showed an NF-kB reporter of 0.901 ± 0.076. With CC12CCC3C(CC=C4CC(O)CCC43C)C1CC(=Cc1cccc(F)c1)C2=O (stereo not drawn) the NF-kB reporter was 1 ± 0.061. COc1ccc(CNCCc2c[nH]c3ccccc23)c(OC)c1C was tested, and the NF-kB reporter was 0.924 ± 0.076. In the case of O=[N+]([O-])Nc1ccc(Br)cn1, the NF-kB reporter is reported as 0.98 ± 0.096. CN1C(=O)NC(=O)C(=Cc2ccc([N+](=O)[O-])o2)C1=O was tested, and the NF-kB reporter was 1.06 ± 0.083. C1CCc2nnnn2CC1 [Prestw-162] was tested, and the NF-kB reporter was 0.966 ± 0.18. In the case of CC(C)(C)NCC(O)c1cc(Cl)c(N)c(Cl)c1 (stereo not drawn) [Prestw-345], the NF-kB reporter is reported as 0.945 ± 0.072. NNC(=O)c1ccccc1 showed an NF-kB reporter of 1.05 ± 0.082.
